Holding throughout (assay): NCI-60 one-dose screen, 48 h (100 = growth as untreated, 0 = no growth, -100 = all killed)
Holding throughout (settings): 10 µM unless noted

Experiment [1] concerns SR leukemia.
The test system of experiment [2] is RPMI-8226 leukemia.
Experiment [3] has as its system OVCAR-8 ovarian.
Experiment [4] deals with OVCAR-5 ovarian.
Experiment [5] relates to OVCAR-4 ovarian.
The subject of experiment [6] is SK-OV-3 ovarian.
The subject of experiment [7] is IGROV1 ovarian.
Experiment [8] has as its system OVCAR-3 ovarian.
Experiment [9] relates to HS 578T breast.
Experiment [10] relates to NCI/ADR-RES ovarian.
In experiment [11] the test system is T-47D breast.
Experiment [12] deals with BT-549 breast.
Experiment [13] concerns MDA-MB-435 melanoma.
In experiment [14] the test system is SW-620 colon.
The test system of experiment [15] is MCF7 breast.
Experiment [16] concerns HCT-116 colon.
The subject of experiment [17] is HCC-2998 colon.
The test system of experiment [18] is KM12 colon.

The panel holds about 83,000 compounds, 20% with a hit somewhere; the sample as a whole holds those more often.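 Results are percent growth after 48 hours of single-concentration exposure. 100 means growth as in untreated cells, lower positive values show inhibition; negative values down to -100 show cell death.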 Unmarked numbers belong to inactive results. Activity calls are given as the source filed them. Rule for the calls: active = growth percent below 10; inactive = the rest.

Turning to `COc1cc(OC)cc(-c2n[nH]nc2-c2ccc3c(c2)OCO3)c1`, the growth was 14.4% in experiment [1]; 26.2% in experiment [2]; 28.6% in [3]; 4.97% (active) in [4]; 52.5% in [5]; 16.3% in experiment [6]. Moreover, the growth in [7] was 39.5%; in experiment [8], 10%; in experiment [9], 12.1%; in experiment [10] it was 3.37% (active); in [11], 55.4%; in [12], 51.2%. For the same compound, the growth in [13] was -82.8% (active); in experiment [14] it was 30.8%; in experiment [15], 24.3%; in experiment [16], 15.7%; in experiment [17], 31.9%; in experiment [18] it was 25.1%.
As to `Cc1cc(Nc2nc(-c3ccc(F)cc3)nc3ccccc23)n[nH]1`, the growth is 20.4% in experiment [1]; 94.8% in experiment [2]; 95% in [3]; 70.3% in experiment [4]; 41% in experiment [5]; 21% in [6]. Also, the growth in [7] was 11.3%; in experiment [8], 61.5%; in experiment [9], 25.1%; in [10] it was 71%; in experiment [11], 29.3%; in [12], 72.9%. The growth in [13] is 31.2%; in experiment [14] it was 48.8%; in experiment [15] it was 23.8%; in [16], 28.5%; in experiment [17] it was 67.3%; in [18], 14.8%.
For `O=C(CSc1nc(-c2ccc(Cl)cc2)cn1-c1ccc(Cl)cc1)c1ccc(Br)cc1`, the growth in experiment [1] is 92.7%; in experiment [2], 86.1%; in experiment [3], 48%; in experiment [4], 84.1%; in [5], 9.78% (active); in experiment [6] it was 79%. Besides, the growth in experiment [7] is 59.9%; in experiment [8] it was 84.9%; in [9], 63.2%; in experiment [10], 70.6%; in experiment [11] it was 69.6%; in experiment [12], 94.1%. For the same compound, the growth in [13] is 91.5%; in experiment [14], 89.3%; in experiment [16], 43.9%; in experiment [17] it was 89.6%; in experiment [18], 88.5%.
As for `C[N+](C)(C)c1ccc(CC2c3ccccc3-c3ccccc32)cc1`, the growth in experiment [1] is 85%; in experiment [2], 68.6%; in [3], 85.7%; in [4], 86.1%; in experiment [5] it was 85.2%; in experiment [6] it was 75.3%. The growth in experiment [7] is 64.4%; in experiment [8], 67%; in experiment [9], 4.68% (active); in [10], 107%; in experiment [11], 51.1%; in experiment [12], 59.2%. Further, the growth in experiment [13] is 90.4%; in [14] it was 86.2%; in [16], 73.3%; in experiment [17], 88.8%; in experiment [18] it was 77%.
In the case of `CS(=O)(=O)N(c1cc(-c2ccc3ncnc(Nc4cccc(Cl)c4)c3c2)cnc1Cl)S(C)(=O)=O`, the growth in [1] was 22.8%; in experiment [2], -6.09% (active); in [3], 23.8%; in [4], 12.1%; in experiment [5] it was 43.3%; in experiment [6], -11.1% (active). The growth in [7] was -38.3% (active); in experiment [8] it was 11.1%; in [9], -3.12% (active); in experiment [10], 42.2%; in experiment [11], -2.25% (active); in [12], -8.61% (active). Moreover, the growth in [13] is 15.9%; in experiment [14], 20.4%; in experiment [16], 12.1%; in [17], 23.9%; in [18], 21.3%.
For the compound `Clc1nc(Cl)c2ncn(C/C=C/Cn3cnc4c(Cl)nc(Cl)nc43)c2n1`, the growth is -14.2% (active) in [1]; -17.3% (active) in experiment [2]; 7.73% (active) in experiment [3]; 112% in [4]; 94.6% in experiment [5]; 103% in experiment [6]. For the same compound, the growth in experiment [7] is 17.7%; in experiment [8], 60.5%; in [9], 46.3%; in experiment [10] it was 99%; in [11] it was 38.2%; in experiment [12] it was -33.3% (active). Besides, the growth in [13] was 98.3%; in [14], 45%; in experiment [15] it was 38.3%; in experiment [16], 33.3%; in experiment [18], 78.7%.
Consider `O=C(Nc1cc(C(F)(F)F)cc(C(F)(F)F)c1)Nc1ccc(OCc2nnc(-c3ccc(Cl)cc3)o2)c(F)c1`, for which the growth in [1] is 0.985% (active); in [2] it was 3.52% (active); in experiment [3], 10.6%; in [4], -5.15% (active); in [5], 24%; in [6] it was 5.55% (active). The growth was 32.7% in [7]; 16% in experiment [8]; 28.1% in [9]; 4.95% (active) in [10]; 13.2% in experiment [11]; 22.8% in experiment [12]. Besides, the growth in experiment [13] was 9.18% (active); in experiment [14], 22.8%; in experiment [15] it was 6.03% (active); in [16] it was 7.81% (active); in [17], 20.3%; in [18], 13.7%.
On to `CCc1cccc(C)c1NC(=O)c1sc2nc3c(cc2c1N)C(=O)CCC3`, for which the growth was 2.24% (active) in experiment [1]; 9.64% (active) in experiment [2]; 27.9% in experiment [3]; 29.2% in experiment [4]; 76.3% in experiment [5]; 10.4% in experiment [6]. Further, the growth in experiment [7] is 30.7%; in experiment [8], -26% (active); in experiment [9], 24.8%; in experiment [10], 8.17% (active); in [11] it was 24.4%; in experiment [12], 46.8%. The growth in experiment [13] is -27.5% (active); in [14] it was 28.7%; in experiment [15], 20.3%; in experiment [16], 31.6%; in experiment [17] it was 10.2%; in [18], 19%.
In the case of `COc1cc(NC(=O)c2cc3ccccc3nc2Nc2ccc(F)cc2)cc(OC)c1OC`, the growth in experiment [1] is 35.7%; in [2], 29.8%; in experiment [3], 43.3%; in [4] it was 68.8%; in experiment [5], 47.7%; in experiment [6] it was 72.8%. Also, the growth is 54.5% in experiment [7]; 36.2% in experiment [8]; 75.5% in [9]; 39.7% in experiment [10]; 22.1% in experiment [11]; 30.7% in experiment [12]. Besides, the growth in experiment [13] is 27%; in experiment [14] it was 54.4%; in [15] it was 24.2%; in [16] it was 35.8%; in [17], 65.9%; in experiment [18] it was 42.7%.

(Values after PubChem BioAssay (NCI).)
